How the values were obtained:
Details in all cases: treatment time: 24 h
A549-ACTB-RAB5A [1] = experiment: lowest phenotypically active concentration; higher = less potent
Outline: (§1)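 Two criteria together defined phenotypic activity: deviation and reproducibility. Deviation meant ≥3 of 4 wells beyond the 95th percentile of Euclidean distances in solvent control wells, and reproducibility meant a median replicate Pearson correlation above the 95th percentile of non-replicates. Wells had been treated for 24 h at 0.3, 1, 3 or 9 µM in fifteen gene-edited A549, HepG2 and WPMY1 reporter lines before live imaging.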

A549-GM130-SQSTM1 [2] = experiment: as above
Outline: as §1

A549-TUBA1B-RELA [3] = experiment: as above
Outline: as §1

WPMY1-ACTB-RAB5A [4] = experiment: as above
Outline: as §1

A549-ACTB-RAB5A [5] = experiment: phenotypically active (imaging signature differs from DMSO and reproducible) at any of 0.3-9 uM (binary (1 = active, 0 = inactive)); higher = active
Outline: as §1

A549-CANX-COX4 = experiment: as above
Outline: as §1

A549-GM130-SQSTM1 [6] = experiment: as above
Outline: as §1

A549-TP53BP1-CLTA = experiment: as above
Outline: as §1

A549-TUBA1B-RELA [7] = experiment: as above
Outline: as §1

HepG2-ACTB-RAB5A = experiment: as above
Outline: as §1

HepG2-CANX-COX4 = experiment: as above
Outline: as §1

HepG2-GM130-SQSTM1 = experiment: as above
Outline: as §1

HepG2-TP53BP1-CLTA = experiment: as above
Outline: as §1

HepG2-TUBA1B-RELA = experiment: as above
Outline: as §1

WPMY1-ACTB-RAB5A [8] = experiment: as above
Outline: as §1

WPMY1-CANX-COX4 [9] = experiment: as above
Outline: as §1

WPMY1-GM130-SQSTM1 = experiment: as above
Outline: as §1

WPMY1-TP53BP1-CLTA = experiment: as above
Outline: as §1

WPMY1-TUBA1B-RELA = experiment: as above
Outline: as §1

WPMY1-CANX-COX4 [10] = experiment: lowest phenotypically active concentration; higher = less potent
Outline: as §1

CCCCOc1cc(C(=O)NCCN(CC)CC)c2ccccc2n1 [cinchocaine]
9 µM: lowest phenotypically active concentration (A549-GM130-SQSTM1 [2]) | lowest phenotypically active concentration (A549-TUBA1B-RELA [3]) | lowest phenotypically active concentration (WPMY1-ACTB-RAB5A [4])
active: phenotypically active (A549-ACTB-RAB5A [5]) 1 | phenotypically active (A549-GM130-SQSTM1 [6]) 1 | phenotypically active (A549-TP53BP1-CLTA) 1 | phenotypically active (A549-TUBA1B-RELA [7]) 1 | phenotypically active (HepG2-TP53BP1-CLTA) 1 | phenotypically active (WPMY1-ACTB-RAB5A [8]) 1
inactive: phenotypically active (A549-CANX-COX4) 0 | phenotypically active (HepG2-ACTB-RAB5A) 0 | phenotypically active (HepG2-CANX-COX4) 0 | phenotypically active (HepG2-GM130-SQSTM1) 0 | phenotypically active (HepG2-TUBA1B-RELA) 0 | phenotypically active (WPMY1-CANX-COX4 [9]) 0 | phenotypically active (WPMY1-GM130-SQSTM1) 0 | phenotypically active (WPMY1-TP53BP1-CLTA) 0 | phenotypically active (WPMY1-TUBA1B-RELA) 0
3 µM: lowest phenotypically active concentration (A549-ACTB-RAB5A [1])

NC(=O)c1cccc(-c2cc(Nc3ccc(OC(F)(F)F)cc3)ncn2)c1
inactive: phenotypically active (A549-CANX-COX4) 0 | phenotypically active (HepG2-ACTB-RAB5A) 0 | phenotypically active (HepG2-CANX-COX4) 0 | phenotypically active (HepG2-TP53BP1-CLTA) 0 | phenotypically active (HepG2-TUBA1B-RELA) 0 | phenotypically active (WPMY1-CANX-COX4 [9]) 0 | phenotypically active (WPMY1-TUBA1B-RELA) 0
active: phenotypically active (A549-ACTB-RAB5A [5]) 1 | phenotypically active (A549-GM130-SQSTM1 [6]) 1 | phenotypically active (A549-TP53BP1-CLTA) 1 | phenotypically active (A549-TUBA1B-RELA [7]) 1 | phenotypically active (HepG2-GM130-SQSTM1) 1 | phenotypically active (WPMY1-ACTB-RAB5A [8]) 1 | phenotypically active (WPMY1-GM130-SQSTM1) 1 | phenotypically active (WPMY1-TP53BP1-CLTA) 1
9 µM: lowest phenotypically active concentration (A549-ACTB-RAB5A [1]) | lowest phenotypically active concentration (A549-GM130-SQSTM1 [2]) | lowest phenotypically active concentration (A549-TUBA1B-RELA [3])
3 µM: lowest phenotypically active concentration (WPMY1-ACTB-RAB5A [4])

CSc1ccc2c(c1)N(CCC1CCCCN1C)c1ccccc1S2 (stereo not given) [thioridazine]
inactive: phenotypically active (A549-CANX-COX4) 0
active: phenotypically active (A549-ACTB-RAB5A [5]) 1 | phenotypically active (A549-GM130-SQSTM1 [6]) 1 | phenotypically active (A549-TP53BP1-CLTA) 1 | phenotypically active (A549-TUBA1B-RELA [7]) 1 | phenotypically active (HepG2-ACTB-RAB5A) 1 | phenotypically active (HepG2-CANX-COX4) 1 | phenotypically active (HepG2-GM130-SQSTM1) 1 | phenotypically active (HepG2-TP53BP1-CLTA) 1 | phenotypically active (HepG2-TUBA1B-RELA) 1 | phenotypically active (WPMY1-ACTB-RAB5A [8]) 1 | phenotypically active (WPMY1-CANX-COX4 [9]) 1 | phenotypically active (WPMY1-GM130-SQSTM1) 1 | phenotypically active (WPMY1-TP53BP1-CLTA) 1 | phenotypically active (WPMY1-TUBA1B-RELA) 1
3 µM: lowest phenotypically active concentration (A549-ACTB-RAB5A [1]) | lowest phenotypically active concentration (A549-GM130-SQSTM1 [2]) | lowest phenotypically active concentration (A549-TUBA1B-RELA [3])
9 µM: lowest phenotypically active concentration (WPMY1-ACTB-RAB5A [4]) | lowest phenotypically active concentration (WPMY1-CANX-COX4 [10])

CC(C)OC(=O)c1cc2c(OCC(O)CNC(C)(C)C)cccc2[nH]1 (stereo not given)
9 µM: lowest phenotypically active concentration (A549-GM130-SQSTM1 [2]) | lowest phenotypically active concentration (WPMY1-CANX-COX4 [10])
3 µM: lowest phenotypically active concentration (A549-ACTB-RAB5A [1]) | lowest phenotypically active concentration (A549-TUBA1B-RELA [3]) | lowest phenotypically active concentration (WPMY1-ACTB-RAB5A [4])
active: phenotypically active (A549-ACTB-RAB5A [5]) 1 | phenotypically active (A549-GM130-SQSTM1 [6]) 1 | phenotypically active (A549-TP53BP1-CLTA) 1 | phenotypically active (A549-TUBA1B-RELA [7]) 1 | phenotypically active (HepG2-ACTB-RAB5A) 1 | phenotypically active (HepG2-TP53BP1-CLTA) 1 | phenotypically active (HepG2-TUBA1B-RELA) 1 | phenotypically active (WPMY1-ACTB-RAB5A [8]) 1 | phenotypically active (WPMY1-CANX-COX4 [9]) 1 | phenotypically active (WPMY1-GM130-SQSTM1) 1 | phenotypically active (WPMY1-TP53BP1-CLTA) 1 | phenotypically active (WPMY1-TUBA1B-RELA) 1
inactive: phenotypically active (A549-CANX-COX4) 0 | phenotypically active (HepG2-CANX-COX4) 0 | phenotypically active (HepG2-GM130-SQSTM1) 0

Clc1ccccc1C(c1ccccc1)(c1ccccc1)n1ccnc1 [Clotrimazole]
inactive: phenotypically active (A549-CANX-COX4) 0 | phenotypically active (A549-TUBA1B-RELA [7]) 0 | phenotypically active (HepG2-GM130-SQSTM1) 0 | phenotypically active (HepG2-TP53BP1-CLTA) 0 | phenotypically active (HepG2-TUBA1B-RELA) 0 | phenotypically active (WPMY1-ACTB-RAB5A [8]) 0 | phenotypically active (WPMY1-TP53BP1-CLTA) 0 | phenotypically active (WPMY1-TUBA1B-RELA) 0
9 µM: lowest phenotypically active concentration (A549-ACTB-RAB5A [1]) | lowest phenotypically active concentration (A549-GM130-SQSTM1 [2]) | lowest phenotypically active concentration (WPMY1-CANX-COX4 [10])
active: phenotypically active (A549-ACTB-RAB5A [5]) 1 | phenotypically active (A549-GM130-SQSTM1 [6]) 1 | phenotypically active (A549-TP53BP1-CLTA) 1 | phenotypically active (HepG2-ACTB-RAB5A) 1 | phenotypically active (HepG2-CANX-COX4) 1 | phenotypically active (WPMY1-CANX-COX4 [9]) 1 | phenotypically active (WPMY1-GM130-SQSTM1) 1

Cc1ccc(NC(=O)c2cccc(N(C)C)c2)cc1NC(=O)c1ccc(O)cc1
9 µM: lowest phenotypically active concentration (WPMY1-ACTB-RAB5A [4])
inactive: phenotypically active (A549-CANX-COX4) 0 | phenotypically active (HepG2-ACTB-RAB5A) 0 | phenotypically active (HepG2-CANX-COX4) 0 | phenotypically active (HepG2-GM130-SQSTM1) 0 | phenotypically active (HepG2-TP53BP1-CLTA) 0 | phenotypically active (HepG2-TUBA1B-RELA) 0 | phenotypically active (WPMY1-CANX-COX4 [9]) 0 | phenotypically active (WPMY1-GM130-SQSTM1) 0 | phenotypically active (WPMY1-TP53BP1-CLTA) 0 | phenotypically active (WPMY1-TUBA1B-RELA) 0
active: phenotypically active (A549-ACTB-RAB5A [5]) 1 | phenotypically active (A549-GM130-SQSTM1 [6]) 1 | phenotypically active (A549-TP53BP1-CLTA) 1 | phenotypically active (A549-TUBA1B-RELA [7]) 1 | phenotypically active (WPMY1-ACTB-RAB5A [8]) 1
3 µM: lowest phenotypically active concentration (A549-ACTB-RAB5A [1]) | lowest phenotypically active concentration (A549-GM130-SQSTM1 [2]) | lowest phenotypically active concentration (A549-TUBA1B-RELA [3])

Reference: the supplement of paper PMC7411054
